GDH-TPI counter = inhibits GDH-TPI coupling enzymes, artifact for Mtb FBA screen. inhibition, % at 4.8 µM. 1.2% of 360,000 active. GDH-TPI coupled enzyme counterscreen, NADH absorbance. AID 588335; in the data active means inhibition above about 30%;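 further: 0% = DMSO wells and 100% = wells lacking the enzyme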
BoNT A protease = inhibitors of Botulinum neurotoxin A light chain protease. inhibition, % at 10 µM. multiplex microsphere protease substrate cleavage, flow cytometry. 0.17% of 360,000 active. AID 588499; further: plate controls were buffer without enzyme for full effect and enzyme alone for no effect
FBA Mtb inh = Mtb fructose-bisphosphate aldolase inhibition. P9WQA3. purified M. tuberculosis FBA, fluorescence read-out. inhibition, % at 1 µM. 2.3% of 360,000 active; in the data active means inhibition above about 27%;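 further: 0% = vehicle and 100% = reference inhibitor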
BoNT-F LC inh = inhibitors of Botulinum neurotoxin F light chain protease | AID 588497 | 0.22% of 360,000 active | Multiplex microsphere protease cleavage assay, flow cytometry | inhibition, % at 10 µM; in the data active means inhibition above about 35%, passing the limit was not always enough; inconclusive means no clear call, values can overlap the other calls; further: plate controls were buffer without enzyme for full effect and enzyme alone for no effect
Autofluor counter = counter-screen for toxin protease inhibitors: compound fluorescence; compound autofluorescence counterscreen, microsphere flow cytometry; stronger effect = higher value; fluorescence intensity (test concentration not listed); 3.1% of 360,000 active; in the data active means fluorescence intensity above about 16000; inconclusive means no clear call, values can overlap the other calls
Anthrax LF prot = anthrax lethal factor protease inhibition; multiplex microsphere protease cleavage assay, LF; inhibition, % at 10 µM; 0.12% of 360,000 active; AID 588501; further: plate controls were buffer without enzyme for full effect and enzyme alone for no effect
Numbers without * were called inactive; ? = inconclusive; nt = no result shown. Hits are enriched below; roughly 6.7% of the tested compounds scored in any of these assays. Unless noted, no stated cut-off is given here; in the data, active means inhibition above about 30%; inconclusive means no clear call, values can overlap the other calls; inactive means below that.

SMILES	GDH-TPI counter	BoNT A protease	FBA Mtb inh	BoNT-F LC inh	Autofluor counter	Anthrax LF prot
CCc1nc2c(OCc3ccccc3)cccn2c1N(C)C(=O)Nc1ccccc1OC	4	0	0	2	3813	-2
COc1cc(/C=N/N2C(=O)c3ccccc3C2=O)ccc1O	24	0	2	-9	2451	0
CCOc1cc(CNc2ncc(-c3ccc(OC)cc3)n2C)ccc1O	-12	0	2	-4	20656*	-4
Cc1cc(C)c(NC(=O)Cn2c(=O)n(-c3ccc(CC(=O)NCC4CCCO4)cc3)c(=O)c3ccccc32)c(C)c1 (stereo not drawn)	-1	-1	0	-2	3540	-2
Cn1cc(/C=N/NC(=O)c2ccccc2O)c2ccccc21	59*	-3	2	?	4602	-13
CC(C)(C)C(=O)O/N=C1/C(=O)N(c2ccccc2)c2ccccc21	4	0	1	-11	2767	0
CC(SCc1ccccc1)C(=O)NCc1ccccn1 (stereo not drawn)	-2	0	0	-2	3993	-3
COC(=O)c1ccc(N/C(C)=C/C(=O)c2ccc(C)o2)cc1	15	0	2	-1	16289*	-4
COc1ccc(N2c3ccccc3CN(Cc3ccccc3)[C@@H](C)[C@H]2Cc2cccnc2)cc1	9	-1	2	-3	3629	-7
O=C(COC(=O)[C@H](Cc1ccccc1)NS(=O)(=O)c1ccccc1F)NC1CCCCC1	-16	7	-1	12	18375*	-22
Cn1c(N)c(N=Cc2ccccc2)c(=O)n(C)c1=O	-9	0	6	-12	3531	0
N#C/C(=C/c1cccs1)c1nc2ccccc2[nH]1	19	1	4	-4	2270	3
Cn1c(/C=N/NC(=O)c2ccccc2)nc2ccccc21	47*	-1	8	-10	11546	-2
O=C(Nc1ccc2c(c1)OCCO2)C1CCN(S(=O)(=O)c2cccs2)CC1	6	?	0	-3	23275*	2
CC(/C=N/NC(=O)Cn1cnc2c1c(=O)n(C)c(=O)n2C)=C\c1ccco1	41*	-2	1	-3	3088	0
O=C(NC(=S)Nc1ccccc1C(=O)O)c1ccc2ccccc2c1	5	-2	13	-13	?	-8
C=CCn1c(C)nnc1SCC(=O)Nc1ccc2c(c1)OCCO2	-6	0	4	-3	2910	-2
CCOc1ccc(C2C(C(N)=O)=C(C)Nc3ncnn32)cc1OC (stereo not drawn)	2	-3	1	8	3082	3
CCOC(=O)c1nn(-c2ccc(F)cc2)c2nc(CC(C)C)c(C#N)c(=O)n12	8	8	23	12	18268*	-20
O=C(CSc1nc(-c2ccco2)cc(C(F)(F)F)n1)Nc1ccc2c(c1)CCC2	19	2	3	10	3453	-1
Cc1ccccc1-c1nc(CN2CCC(C(=O)NCCN3CCOCC3)CC2)c(C)o1	-6	-1	3	-2	6942	-1
O=C(CSc1nnc(-c2cccnc2)n1Cc1ccco1)Nc1nc(-c2ccc(F)cc2)cs1	-13	0	-2	0	20486*	-2
CC(=O)C(C)Oc1ccc2c3c(c(=O)oc2c1)CCCCC3 (stereo not drawn)	12	?	176*	2	19944*	-1
CCCCNC(=O)CC1S/C(=N/N=C/c2ccc(OC)cc2)NC1=O (stereo not drawn)	33*	0	-2	1	3862	-4
COC(=O)c1cc(OC)c(OC)cc1NC(=O)CN1CCCCC1	1	0	1	-4	22761*	-4
SMILES	GDH-TPI counter	BoNT A protease	FBA Mtb inh	BoNT-F LC inh	Autofluor counter	Anthrax LF prot
Cn1c(=O)c2c(ncn2CC(O)CO)n(C)c1=O (stereo not drawn)	7	0	4	-2	6303	-6
CC(=O)Nc1ccc(Sc2ccccc2C(=O)O)cc1	12	-4	2	-7	1990	0
O=C(CSc1nnc2scc(-c3ccccc3)n12)Nc1nsc(-c2ccccc2)n1	1	1	-1	2	20413*	0
Cn1c(CCN2CCCCC2)nc2cc(NC(=O)COc3ccc([N+](=O)[O-])cc3)ccc21	12	0	-4	-9	4937	0
CCOC(=O)c1cnn(CCOC(=O)c2ccccc2)c1NC(=O)c1ccccc1	9	2	1	18	1870	9
COc1cc(/C=C2/S/C(=N/S(=O)(=O)c3ccccc3)NC2=O)c([N+](=O)[O-])cc1OC	26	-1	-5	-11	4365	-2
COc1ccc(/C=C/C(=O)NC(=S)N2CCOCC2)cc1	16	1	-1	4	4838	-2
Cc1cccc(C)c1NC(=O)/C(C#N)=C/c1cccs1	42*	1	3	-4	3378	-5
COc1ccc(/C=N/NC(=O)c2nc(-c3ccccc3)cc(-c3ccccc3)n2)cc1	32*	0	1	0	2513	-10
CC(NC(=O)c1ccccc1N)c1ccccc1 (stereo not drawn)	-5	0	47*	7	3948	8
CCOc1ccc(C(=O)N2CCN(c3cccc(Cl)c3)CC2)cc1	1	-1	-1	-2	4282	-7
O=C(NCc1ccccc1)/C(=C/c1ccc([N+](=O)[O-])cc1)NC(=O)c1ccco1	7	3	-2	1	3888	6
O=C(N/N=C/C=C/c1ccc([N+](=O)[O-])cc1)c1cccs1	24	2	-2	5	2727	2
COC(=O)c1ccc(CSc2nc(N)cc(N)n2)cc1	4	0	2	0	23371*	-3
O=C1NC(=S)SC1=Cc1ccccc1Cl	42*	0	2	-5	3162	-5
CCN(/N=C/C=C/c1ccccc1)c1cc(=O)n(C)c(=O)[nH]1	70*	0	-2	-2	2718	2
COc1cc(/C=C2/S/C(=N/S(=O)(=O)Cc3ccccc3)NC2=O)c([N+](=O)[O-])cc1OC	34*	0	-3	-6	3582	-2
Cc1ccc(S(=O)(=O)Cc2ccc(C(=O)N3CCCCCC3)o2)cc1	-2	-1	0	-21	4927	-8
COc1ccc(N2CCN(C(=O)CSc3nnc(-c4cc5ccccc5cc4O)n3C)CC2)cc1	8	17	9	-15	16210*	-11
Cc1ccccc1-c1nc(CS(=O)(=O)CC(=O)NCCCN2CC(C)CC(C)C2)c(C)o1 (stereo not drawn)	-15	3	4	8	4832	-2
COc1cc(C2Nc3ccccc3C(=O)N2c2ccccc2)ccc1O (stereo not drawn)	17	0	19	8	2900	-8
O=C(Nc1ccccc1C(=O)Nc1ccccc1C(=O)NCc1ccco1)c1ccco1	0	-1	0	-9	8239	-1
CCOC(=O)c1c(C)[nH]c(C)c1C(=O)CSc1nc2ccccc2[nH]1	-3	0	0	6	10264	-3
Cc1ccc(C(=O)C(OC(=O)CN2C(=O)c3ccccc3C2=O)c2ccccc2)cc1C (stereo not drawn)	1	1	3	1	22707*	-1

High-throughput results (PubChem BioAssay)
